Abeta yeast res – restores growth of yeast expressing A-beta42 peptide; 0.063% of 410,000 active; yeast expressing A-beta42, growth rescue, OD600, 48 h; response scale: 0% DMSO, 100% iron-clioquinol control; Potency, µM (titrated, usually from 46.1 µM), usual class: activators; further: nearly all actives have a fitted effect of over 55% in size
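Growth rescue measured by 600 nm absorbance after 48 h yeast culture at 30 C with compound. Values normalized between DMSO and an equimolar ferric chloride plus clioquinol control.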
FUS suppressor – FUS proteinopathy suppression in yeast. S. cerevisiae FUS-expressing, growth rescue, OD600, 24 h. Potency, µM (titrated, usually from 76.6 µM), hits mostly activators. 0.24% of 390,000 active. AID 1347120;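 further: plate controls were DMSO vehicle for no effect and reference control for full effect; nearly all actives have a fitted effect of over 55% in size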
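Compound concentration series was pinned onto galactose-induced FUS-expressing yeast seeded at OD 0.005. Plates sat 24hr at 30C; absorbance at 600 nm gave growth. DMSO served as background control.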
TDP43 rescue – rescues yeast growth from TDP-43 toxicity; Potency, µM (highest dose often 46.1 µM), without a hit: at the top dose growth rescue (activation), actives largely listed as activators; TDP-43 expressing yeast growth rescue, BacTiter-Glo, 24 h; 1.8% of 410,000 active; further: % of control where 0% means no effect; nearly all actives have a fitted effect of over 50% in size
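Readout is BacTiter-Glo luminescence of cell growth, so inhibitors register as activators. TDP-43-expressing yeast at OD600=0.02 in galactose medium, after raffinose pregrowth to mid-log, were incubated with compound for 24 hr at 30 deg C.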
aSyn rescue – inhibitors of alpha-synuclein toxicity in yeast; Yeast expressing alpha-synuclein, growth rescue, BacTiter-Glo, 24 h; Potency, µM (highest dose often 46.1 µM), without a hit: top-dose growth rescue (activation), actives largely listed as activators; 0.14% of 370,000 active; further: % of control where 0% means no effect; nearly all actives have a fitted effect of over 65% in size
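Rescue of yeast growth: cells expressing toxic alpha-synuclein, induced in galactose at OD600 0.02, incubated with compound 24 h at 30 C. ATP luminescence quantified growth; inhibitors of toxicity appear as activators.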
* hit, by the source's call; [ ] = another dose, or the depositor's remark. Rows were chosen to be rich in hits. Some 2.1% of all compounds tested hit in one or more screens of this group. The call rests on the fitted dose curve; in most records, active means well fitted curve in the direction sought with a large enough effect; inconclusive means small, poorly fitted or top-dose-only effect, or another doubt; inactive means no such curve, though single readings can be large; an effect the other way counts as inactive or inconclusive. Potency means the concentration at half of the fitted maximal effect.

How did CCC(=O)N1CCc2cc(S(=O)(=O)NC(Cc3ccccc3)C(=O)Nc3nccs3)ccc21 (stereo unspecified) do in these assays?
Abeta yeast res: inactive; FUS suppressor: inactive; TDP43 rescue: -1%; aSyn rescue: 1%

What do the screens show for `Cc1ccc(C(=O)CSc2ncnc3sc4c(c23)CCC(C)C4)cc1` (stereo unspecified)?
Abeta yeast res: inactive; FUS suppressor: inactive; TDP43 rescue: -8%; aSyn rescue: 2%

What do the screens show for `Cc1nc(S(=O)(=O)NC2CCCCC2)c(C#N)c(C)c1Cl`?
Abeta yeast res: inactive; FUS suppressor: inactive; TDP43 rescue: inconclusive; aSyn rescue: 17%

What do the screens show for `COC(=O)[C@]12C[C@H](CC(=O)N3CCN(C(=O)c4ccco4)CC3)C(=O)N(Cc3cccc4ccccc34)C1=C[C@H](C1CCCC1)O[C@@H]2C`?
FUS suppressor: 16µM*

Results for O=C(c1ccccc1Cc1ccccc1)N1CCN(S(=O)(=O)c2ccccc2Br)CC1 ?
Abeta yeast res: inactive; FUS suppressor: inactive; TDP43 rescue: 13µM*; aSyn rescue: inconclusive

Results for O=C(COc1ccccc1)Nc1ccc2[nH]ncc2c1 ?
Abeta yeast res: inactive; FUS suppressor: inactive; TDP43 rescue: 1%; aSyn rescue: -1%

How did CCCCc1nn2c(C)c(-c3ccc(OCC)cc3)nc2s1 do in these assays?
Abeta yeast res: inactive; FUS suppressor: inactive; TDP43 rescue: 22µM*

How did Cc1ccc(-n2nnnc2C(Cl)c2nnnn2-c2ccc(C)cc2)cc1 do in these assays?
Abeta yeast res: inactive; FUS suppressor: inactive; TDP43 rescue: 3.5µM*; aSyn rescue: -47%

How did Nc1nc(Cl)cc(N2CCCC2)n1 do in these assays?
Abeta yeast res: inactive; FUS suppressor: inactive; TDP43 rescue: 18%; aSyn rescue: 3%

Results for Cc1cc(C)c(COc2ccc(/C=N/n3c(C)n[nH]c3=S)cc2)c(C)c1 ?
Abeta yeast res: inconclusive; FUS suppressor: inactive; TDP43 rescue: 20µM*; aSyn rescue: 1%

How did CSc1nnc2ccc(-c3ccccn3)nn12 do in these assays?
Abeta yeast res: inactive; FUS suppressor: inactive; TDP43 rescue: 17%; aSyn rescue: -5%

How did c1ccc(-c2cc3ccccc3[nH]2)cc1 do in these assays?
Abeta yeast res: inactive; FUS suppressor: inactive; TDP43 rescue: 11µM*; aSyn rescue: -16%

How did COc1cc2c(cc1NC(=O)C(C)OC(=O)/C=C/c1ccc(OC(F)F)cc1)oc1ccccc12 (stereo unspecified) do in these assays?
Abeta yeast res: inactive; FUS suppressor: inactive; TDP43 rescue: 8%; aSyn rescue: 23%

What do the screens show for `COc1ccccc1NC(=S)NCc1ccc(F)cc1`?
Abeta yeast res: inactive; FUS suppressor: inactive; TDP43 rescue: inconclusive; aSyn rescue: 0%

How did COC(=O)c1ccc(CSc2nc3c(c(=O)n2-c2ccc(C)cc2)SCC3)o1 do in these assays?
Abeta yeast res: inactive; FUS suppressor: inactive; TDP43 rescue: inconclusive; aSyn rescue: 1%

Results for CCCOc1cc(C)c(S(=O)(=O)NCc2cccs2)cc1C ?
Abeta yeast res: inactive; FUS suppressor: inactive; TDP43 rescue: 20µM*; aSyn rescue: 10µM*

How did CCOc1ccccc1NC(=S)NC(=O)c1ccco1 do in these assays?
Abeta yeast res: inconclusive; FUS suppressor: inactive; TDP43 rescue: 14µM*; aSyn rescue: -5%

What do the screens show for `CCCOc1ccc(F)cc1-c1cc(C(=O)Nc2ccc(OC)cc2C)[nH]n1`?
Abeta yeast res: inactive; FUS suppressor: inactive; TDP43 rescue: 25µM*; aSyn rescue: -9%

How did Cc1ccc(CCNS(=O)(=O)c2ccc(C)cc2)cc1 do in these assays?
Abeta yeast res: inactive; FUS suppressor: inactive; TDP43 rescue: 16µM*

How did O=C1COc2ccc(C(=O)COC(=O)/C=C/c3cccc(F)c3)cc2N1 do in these assays?
Abeta yeast res: inactive; FUS suppressor: inactive; TDP43 rescue: 6%; aSyn rescue: -14%

How did CSc1nc(N)n2nc(C(C)(C)C)cc2n1 do in these assays?
Abeta yeast res: inactive; FUS suppressor: inactive; TDP43 rescue: 18µM*; aSyn rescue: -15%

Results for Cc1ccc(CN(C#N)c2nc(C)cc(C)n2)cc1 ?
Abeta yeast res: inactive; FUS suppressor: inactive; TDP43 rescue: 35µM*; aSyn rescue: 6%

Results for Cc1cccc(Cn2c(COc3ccccc3)nc3ccccc32)c1 ?
Abeta yeast res: inactive; FUS suppressor: inactive; TDP43 rescue: 18µM*; aSyn rescue: inconclusive

How did O=C(N[C@@H]1C/C=C\C[C@@H](CC(=O)N(CCO)Cc2ccccc2)C(=O)N[C@@H](c2ccccc2)COC1=O)OCC1c2ccccc2-c2ccccc21 do in these assays?
Abeta yeast res: inactive; FUS suppressor: inconclusive; TDP43 rescue: 12%; aSyn rescue: 4%

Results for COc1ccc(CNc2cc(-c3ccc(OC)cc3)nc3nncn23)cc1 ?
Abeta yeast res: inactive; FUS suppressor: inactive; TDP43 rescue: 14µM*

How did Cc1ccccc1N1CCN(C(=S)c2ccccc2)CC1 do in these assays?
Abeta yeast res: inactive; TDP43 rescue: 11µM*; aSyn rescue: -3%

What do the screens show for `Cc1c(CC(=O)N2CCC(C(=O)O)CC2)c(=O)oc2cc3c(cc12)CCC1(CCCCC1)O3`?
Abeta yeast res: inactive; FUS suppressor: inactive; TDP43 rescue: 7%; aSyn rescue: -2%

What do the screens show for `CC(C)(C)NC(=O)C(c1ccccc1F)n1c(=O)c(-c2cc3ccccc3[nH]2)nc2ccccc21` (stereo unspecified)?
Abeta yeast res: inactive; FUS suppressor: inconclusive; TDP43 rescue: inconclusive; aSyn rescue: 7.1µM*

Results for Cn1c(-c2c(N)n(CCCc3ccccc3)c3nc4ccccc4nc23)nc2ccccc21 ?
Abeta yeast res: inactive; FUS suppressor: 32µM*; TDP43 rescue: inconclusive; aSyn rescue: -25%

Results for CC(=O)N1c2ccccc2C(=O)C1N1CCN(c2ccc(F)cc2)CC1 (stereo unspecified) ?
Abeta yeast res: inactive; FUS suppressor: inactive; TDP43 rescue: inconclusive

How did COc1ccc(Cl)cc1NC(=O)c1ccco1 do in these assays?
Abeta yeast res: inactive; FUS suppressor: inactive; TDP43 rescue: 4%; aSyn rescue: -15%

How did S=C(NCCc1ccccc1)Nc1ccc(N2CCCCC2)cc1 do in these assays?
Abeta yeast res: 8.9µM*; FUS suppressor: inactive; TDP43 rescue: 30%; aSyn rescue: -9%

How did C#CCOCCOCCOCCNc1nc(N2CCN(C(=O)CCCCCCCCCCNC(=O)[C@H](CCCCN)n3cc(CCCC(=O)O)nn3)CC2)nc(N2CCN(C(=O)CCCCCCCCCCNC(=O)[C@H](CCCCN)n3cc(CCCC(=O)O)nn3)CC2)n1 do in these assays?
Abeta yeast res: inactive; FUS suppressor: inconclusive; TDP43 rescue: -39%; aSyn rescue: -17%

Results for CC1=C(C(=O)N2CCCCC2)C2(CCC(C)CC2)OC1=O (stereo unspecified) ?
Abeta yeast res: inactive; FUS suppressor: inactive; TDP43 rescue: 0%; aSyn rescue: -1%

What do the screens show for `Cc1ccc(C(C[N+](=O)[O-])c2c(N)n(C)c(=O)n(C)c2=O)cc1` (stereo unspecified)?
Abeta yeast res: inactive; FUS suppressor: inactive; TDP43 rescue: inconclusive; aSyn rescue: inconclusive

What do the screens show for `CCn1c(SCC(=O)c2ccc(O)c(O)c2)nnc1-c1ccccc1`?
Abeta yeast res: inactive; FUS suppressor: inactive; TDP43 rescue: 5%; aSyn rescue: -1%

Compound activity from PubChem BioAssay.
